This is a sample that favours compounds with a hit; in the whole collection about 7.5% have one here.
SMN2 splice enh: enhancers of SMN2 splice variant expression. HEK293 SMN2-luciferase splicing reporter, luminescence, 30-36 h. Potency, µM (series often up to 46.1 µM), for the others: top-dose activity change, positive = activation, hits mostly activators. 210,000 tested, 2.8% active; further: % of control where 0% means no effect; nearly all actives have a fitted effect of over 55% in size
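qHTS luciferase splicing reporter: luminescence rises when SMN2 exon 7 is included in transfected HEK293 cells. Compound exposure lasted 30-36 h at 37C, with 4.5 mM final sodium butyrate as control, followed by a ONE-Glo read.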
ELG1 genotox: inducers of genotoxicity in HEK293T ELG1-luciferase cells; 330,000 tested, 1.3% active; AID 504466; HEK293T ELG1-luciferase reporter, luminescence, 16 h; Potency, µM (highest dose often 46 µM), for the others: at the top dose activity change, positive = activation, actives largely listed as activators; further: % of control where 0% means no effect; nearly all actives have a fitted effect of over 60% in size
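16 hr compound incubation (37 °C, 5% CO2) of HEK293T cells carrying luciferase-tagged ELG1; luciferase then measured by ONE-Glo luminescence after 30 min at RT.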
Rab9 promoter act: activators of Rab9 promoter; 320,000 tested, 2.8% active; AID 485297; Huh7 Rab9 promoter-luciferase reporter, luminescence, 24 h; Potency, µM (top dose mostly 9.22 µM), inactives show at the highest dose activation, negative = inhibition, usual class: activators; further: % of control where 0% means no effect; nearly all actives have a fitted effect of over 60% in size
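Cell-based reporter: Huh7 stable for Rab9 promoter-driven luciferase, plated in reduced-serum medium with 10% FBS at 1500 cells/well, compound-treated 24 h at 37 °C, luminescence read after 10 min reagent.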
Luc counter: blocks Kinase-Glo luciferase, a counter-screen artifact | Q27757 | Kinase-Glo luciferase, ATP luminescence, 8 min | Potency, µM (highest dose often 38.3 µM), for the others: at the top dose activity change, negative = inhibition, actives largely listed as inhibitors | 200,000 tested, 0.28% active | AID 1379; further: on the % scale 0 is the no-effect control and ±100 the full control effect; nearly all actives have a fitted effect of over 60% in size
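Inhibition of Kinase-Glo luciferase light generation was assessed at 10 uM ATP in pH 7.2 imidazole buffer, with luminescence measured after eight minutes at ambient temperature.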
NPC1 prom act: NPC1 promoter activation. 320,000 tested, 2.4% active. Potency, µM (highest dose often 9.22 µM), for the others: at the highest dose activation, usual class: activators. Huh7 NPC1 promoter luciferase reporter, 24 h. AID 485313; further: % of control where 0% means no effect; nearly all actives have a fitted effect of over 60% in size
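NPC1 promoter–luciferase Huh7 cells; 24 h compound; luminescence.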
FLuc modulator: counter-screen for miR-21 project: firefly luciferase inhibitors or activators. purified FLuc, Km substrates, luminescence inhibition. AID 588342. 360,000 tested, 6.9% active. Potency, µM (series often up to 57.5 µM), inactives show top-dose activity change, negative = inhibition, most hits filed as inhibitors;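 further: plate controls were vehicle for no effect and reference inhibitor for full effect; nearly all actives have a fitted effect of over 55% in size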
Target sequence (P08659 whole entry, looked up): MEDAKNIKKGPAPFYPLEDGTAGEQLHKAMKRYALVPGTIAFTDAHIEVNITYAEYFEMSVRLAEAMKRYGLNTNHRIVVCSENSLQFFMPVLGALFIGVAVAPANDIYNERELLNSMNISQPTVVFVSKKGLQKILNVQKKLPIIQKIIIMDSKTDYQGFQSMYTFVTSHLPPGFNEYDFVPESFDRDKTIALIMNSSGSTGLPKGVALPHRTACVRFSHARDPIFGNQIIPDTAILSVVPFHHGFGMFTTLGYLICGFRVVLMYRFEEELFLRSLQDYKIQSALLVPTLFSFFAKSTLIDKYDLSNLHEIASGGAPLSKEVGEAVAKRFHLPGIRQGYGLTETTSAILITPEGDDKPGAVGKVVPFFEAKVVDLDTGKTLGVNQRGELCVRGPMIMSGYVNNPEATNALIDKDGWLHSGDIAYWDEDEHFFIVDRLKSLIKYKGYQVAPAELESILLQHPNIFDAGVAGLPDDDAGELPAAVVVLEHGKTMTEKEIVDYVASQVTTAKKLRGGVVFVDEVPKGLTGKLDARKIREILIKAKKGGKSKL
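Purified P. pyralis luciferase, 10 nM final, with Km-level 10 uM D-luciferin and 10 uM ATP in 50 mM Tris acetate pH 7.5, 10 mM Mg acetate, 0.01% Tween-20, 0.05% BSA; 6-point qHTS titration about 60 µM downward; luminescence read.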
* hit, by the source's call; ? = inconclusive; · = not tested or not shown; [ ] = dose if it differs, or a comment. The call rests on the fitted dose curve; in most records, active means well fitted curve in the direction sought with a large enough effect; inconclusive means small, poorly fitted or top-dose-only effect, or another doubt; inactive means no such curve, though single readings can be large; an effect the other way counts as inactive or inconclusive. Potency means the concentration at half of the fitted maximal effect.

SMILES	SMN2 splice enh	ELG1 genotox	Rab9 promoter act	Luc counter	NPC1 prom act	FLuc modulator
COC(=O)c1ccc(OC(=O)c2cccs2)cc1	7%	3%	3%	-1%	-21%	24µM*
CN(C)C(=O)c1ccc(-c2cc(C(F)(F)F)nn2C)s1	·	?	?	·	3.5µM*	15µM*
O=C(Nc1ccc(NC(=O)C2CC2)nc1)c1ccccn1	·	?	1.3µM*	·	0.56µM*	6.7µM*
Cc1cnc(C(=O)Nc2cc(F)ccc2C)cn1	-3%	4%	12%	-5%	0%	-18%
COc1cc(CNn2cnnc2)ccc1OCC(=O)NC1CCCCC1	-29%	5%	-28%	3%	1%	-1%
COc1ccc(/C=C/C(=O)NC(=S)Nc2ccc(Br)cn2)cc1	·	15%	18%	·	17%	-15%
Cc1ccc(/C=c2/sc3nnc(-c4ccccc4Cl)n3c2=O)o1	13%	-3%	0%	-3%	1%	15µM*
COc1ccc(OCc2cc(C(=O)O)c(C)o2)cc1	·	1%	?	·	?	2.1µM*
Cc1ccc(NC(=O)N(C)c2ccccc2)cc1	·	8%	26%	·	24%	?
C/C(=N\NC(=O)c1cc(-c2cccnc2)nc2ccccc12)c1ccccc1O	-82%	?	-33%	-2%	-36%	?
COc1ccc(N=Cc2sc(O)c3ccccc23)cc1	2.8µM*	16%	1.6µM*	-8%	?	3.8µM*
CCOc1ccc(CNC(=O)c2ccc3c(c2)c(C)c(C)n3Cc2ccc(Cl)cc2)cc1	·	·	·	·	·	-7%
Clc1ccc(-n2ncc3c(N4CCCC4)ncnc32)cc1	-75%	0.18µM*	0.32µM*	-2%	0.5µM*	0.34µM*
COc1ccc(C(=O)NCc2nnc(SCC(=O)NC3CCCCC3)o2)cc1	·	2%	-5%	·	-2%	-12%
COc1cccc(CNn2cnnc2)c1O	·	3%	-7%	-1%	0%	1%
COc1ccc(C(=O)N/N=C/c2sc3ccccc3c2O)cc1	-95%	?	-42%	-2%	-30%	13µM*
Cc1ccc(S(=O)(=O)N(C)C)cc1NC(=O)COC(=O)CCC1CCCC1	·	5%	-3%	·	3%	-7%
O=C(COC(=O)c1cnccn1)c1ccc2c(c1)CCCC2	6%	-4%	9%	0%	9%	4.8µM*
N#C/C(=C\c1ccc(F)cc1)C(=O)Nc1ccccn1	·	1%	0%	·	-1%	12µM*
CC(C)(O)C#Cc1ccc(C(=O)Nc2ccc3c(c2)OCO3)s1	·	?	?	·	2.8µM*	8.5µM*
O=C(COC(=O)CCN=C1NS(=O)(=O)c2ccccc21)NNC(=O)c1ccc(Cl)cc1	·	0%	2%	·	2%	-1%
CCOc1ccc(NC(=O)c2[nH]c(C)c(C(C)=O)c2C)cc1	·	?	?	·	?	15µM*
CC(C)NC(=S)N/N=C/c1sc(N2CCCCC2)nc1-c1cccs1	-15%	9%	13%	-4%	-4%	3µM*
Cc1ccc(O)c(N=Nc2nccs2)c1	·	23µM*	-9%	·	-1%	9.5µM*
CC(C)COc1ccc(C(=O)Nc2ccc([N+](=O)[O-])cc2)cc1	-1%	0%	21%	-1%	17%	-9%
SMILES	SMN2 splice enh	ELG1 genotox	Rab9 promoter act	Luc counter	NPC1 prom act	FLuc modulator
Cc1ccc(C)c(NC(=O)CCC(=O)NNS(=O)(=O)c2ccc(Cl)cc2)c1	·	-2%	-7%	·	-2%	-2%
CC1=C(C(=O)Nc2ccc(C)cc2C)C(c2cccs2)n2nc(SCc3cccc(C)c3)nc2N1 (stereo unspecified)	-3%	·	·	·	·	-6%
CCCOc1ccccc1/C=C1\SC(N2CCCCC2)=NC1=O	·	-10%	23%	·	?	12µM*
O=C(Nc1ccc(NC(=O)C2CC2)nc1)c1cnccn1	?	?	14%	-7%	3%	-21%
O=C(Nc1nnc(C2CCCCC2)s1)c1cccs1	14µM*	?	2.8µM*	0%	2.2µM*	4.8µM*
O=C(CSc1ccc2c(c1)OCCO2)Nc1ccc2c(c1)OCO2	-7%	0%	0%	19%	-1%	?
COc1ccc2nc(NC(=O)CCn3cccc3)sc2c1	-10%	0%	-8%	-9%	?	-7%
O=C(N/N=C/c1cccnc1)c1cccc(Br)c1	·	5%	20%	·	2%	?
Cc1ccc(-c2cc(C(=O)O)c3cc(Br)ccc3n2)o1	19%	-4%	4%	-2%	5%	11µM*
CC(C)(C)c1ccc(C2=NC(=O)C(CC(=O)O)S2)cc1 (stereo unspecified)	·	0%	17%	·	12%	1.7µM*
CC(=O)NCCNc1ccc([N+](=O)[O-])cn1	13%	0%	1%	-1%	-1%	3%
Cc1cc(=O)n(Cc2ccc(Cl)cc2)c2c1c(C)nn2-c1ccccc1	·	·	·	·	·	1%
COCCNC(=S)NNC(=O)c1cc(C2CC2)nc2ccccc12	·	1%	-8%	·	-7%	12µM*
O=Cc1ccc(OCc2nnc(-c3ccccc3Br)o2)cc1	·	15%	-1%	·	-2%	?
Cc1ccc(-c2nnc(N)s2)cc1	?	?	23%	-6%	25%	13µM*
COc1ccc(/C=N/NC(=O)c2ccc3c(c2)OCO3)cc1	·	10%	26%	·	27%	5.4µM*
CC(C)Oc1ccc(C(=O)Nc2ccc(-c3nc4ccccc4s3)cc2)cc1	·	·	·	·	·	-4%
C(=C/c1nccc2c1[nH]c1ccccc12)/c1ccc2c(c1)OCO2	11%	?	27%	-14%	?	3µM*
Cc1ccc(S(=O)(=O)NCCNC(=O)CN2CCOCC2)cc1	·	5%	1%	·	-2%	0%
CC(=O)Nc1ccc(Nc2nc(C(F)(F)F)nc3c2nnn3Cc2ccccc2Cl)cc1	·	-2%	-9%	·	-3%	3%
COc1ccc(-n2nc3cc(C)c(NC(=S)NC(=O)c4ccccc4C)cc3n2)cc1	9%	?	16%	4%	1%	2.4µM*
O=[N+]([O-])c1ccccc1-c1nc(-c2ccc(Br)o2)no1	17%[1.84 µM]	?	2.8µM*	-3%	3.2µM*	3µM*
NC(=S)N/N=C/c1ccccc1OC(=O)/C=C/c1ccccc1	·	-3%	-16%	·	2%	27µM*
Cc1ccc(Cl)cc1N1CCN(C(=O)c2noc(C(C)C)c2[N+](=O)[O-])CC1	·	-6%	-56%	·	-38%	3%
